By viability is commonly meant a read-out of living cells in per cent, often relative to untreated cells.

The values that follow come from PubChem BioAssay.

Records with an inconclusive call do not appear. Activity calls are given as the source filed them.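 The calls were made as follows, unless noted: active = cell viability at or below a set limit in both duplicate runs, the limit being the all-compound median minus 4 SD (cut at about 23% in these data, passing the limit was not always enough); inconclusive = no clear call, values can overlap the other calls; inactive = the rest.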

One assay can be described thus: growth suppression of beta-catenin knockout HCT116, pilot screen, human colon tumor cells (AID 823).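 Also: 0% = wells killed by 20 µM Hyamine and 100% = untreated DMSO cell wells.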 Conditions: CellTiter-Glo, 60 h, at 10 µM, stronger effect = lower value. For orientation: Cellular ATP, detected with luciferase, serves as a proxy for viable cell number.
As for `COCCCNC(=O)c1ccc(CS(=O)(=O)c2ccc(OC)cc2)o1`, the viability was 98.6% (inactive).

Turning to `O=C(c1ccc(CSCc2ccccc2F)o1)N1CCN(c2ccc(N3CCOCC3)nn2)CC1`, the viability is 83.6% (inactive).

Regarding `COCCOC(=O)c1[nH]c2c(c1C)C(=O)CC(c1ccco1)C2` (stereo not given), the viability is 18.9% (active).

As for `CCOC(=O)CSc1nnc(Cn2c(=O)sc3ccccc32)n1C`, the viability was 107% (inactive).

In the case of `CCCC(=O)C1=C(N(C)c2ccccc2)CC(C)(C)C(C(=O)OC)C1=O` (stereo not given), the viability is 93.7% (inactive).

In the case of `CC1(C)CC(=O)N(CC(=O)NCc2ccccc2)c2ccccc2S1(=O)=O`, the viability was 107% (inactive).

For `CCOc1cc(C2NC(=O)NC(O)(C(F)(F)F)C2C(=O)c2ccccc2)ccc1OC` (stereo not given), the viability is 109% (inactive).

For `Cn1c(C(=O)NCCN2CCN(c3ccccc3F)CC2)cc2c(=O)n(C)c3ccccc3c21`, the viability was 74.4% (inactive).

With `Cc1cc2ccccc2n1CCNC(=O)C1CC1`, the viability was 98.3% (inactive).

Turning to `Cc1cccc(NC(=O)CS(=O)(=O)c2cn(C)c3ccccc23)c1`, the viability was 97.1% (inactive).

`COc1nnc(-c2ccc(C)c(S(=O)(=O)NCCO)c2)c2ccccc12`: the viability was 106% (inactive).

On to `COc1ccc(-c2cnc(SCC(=O)Nc3ccc4c(c3)OCO4)n2Cc2ccco2)cc1`, for which the viability was 67.4% (inactive).

In the case of `Cn1cnc2cc(NC(=O)c3ccc(Cl)cc3)ccc21`, the viability was 94.5% (inactive).

Consider `CC1CCc2nn(CC(=O)Nc3ccc(F)cc3F)cc2C1` (stereo not given), for which the viability is 97.8% (inactive).

Take `Cc1ccc(-c2noc(CN3CCN(c4ccccc4F)CC3)n2)cc1`: the viability is 93.3% (inactive).

Turning to `Cc1ccc(NC(=O)c2cc(-c3ccc(C)o3)nc3ccccc23)nc1`, the viability was 78.6% (inactive).

In the case of `Cc1nnc(N2C(=O)C(O)=C(C(=O)c3ccco3)C2c2ccc(F)cc2)s1` (stereo not given), the viability is 106% (inactive).

On to `COc1ccccc1N(CC(=O)Nc1cccnc1)S(C)(=O)=O`, for which the viability is 103% (inactive).

For `CCCc1cc(C(=O)Nc2ccccc2SC)no1`, the viability was 100% (inactive).

`O=C(CSc1nc2c(c(=O)n1-c1ccc(F)cc1)SCC2)NCC1CCCO1` (stereo not given): the viability is 98.2% (inactive).

Take `COc1ccc(-c2nc(C)c(C(C)=O)n2O)cc1OC`: the viability was 96.5% (inactive).

With `C=CCOC(=O)COc1ccc2c(C)c(C)c(=O)oc2c1C`, the viability was 101% (inactive).

With `CN(C)CCCNC(=O)CCC1CCCCC1`, the viability is 99.5% (inactive).

In the case of `CC(C)(O)C#Cc1ccc(C(=O)N2CCN(C(=O)c3ccco3)CC2)cc1`, the viability is 92.4% (inactive).

Consider `Nc1cccc2c1C(=O)N(c1ccccc1)C2=O`, for which the viability was 106% (inactive).

As to `COc1ccc(N2CCN(CCNC(=O)CCS(=O)(=O)c3cccc4nsnc34)CC2)cc1`, the viability was 98.5% (inactive).

As to `CCOC(=O)CCc1c(C)nc2cc(-c3ccc(F)cc3)[nH]n2c1=O`, the viability is 95.8% (inactive).

As for `O=C1CC(c2cccnc2)c2cc3c(cc2N1)OCO3` (stereo not given), the viability is 105% (inactive).

Take `COc1ccccc1CNC(=O)C1CCCN(S(=O)(=O)c2cccc3cccnc23)C1` (stereo not given): the viability is 90.6% (inactive).

Turning to `Oc1c(C(c2ccccc2)N2CCc3ccccc3C2)sc2ncnn12` (stereo not given), the viability was 97.1% (inactive).

For the compound `O=C(NCCc1c[nH]c2ccccc12)c1cnc2n(c1=O)CCS2`, the viability was 96.6% (inactive).

With `CC(NC(=O)c1cc2c(=O)n(C)c3ccccc3c2n1C)c1ccc2c(c1)OCCO2` (stereo not given), the viability was 65.6% (inactive).

For `CCOC(=O)c1ccc(-n2c(C)nc3c(cnn3-c3ccccc3C)c2=O)cc1`, the viability is 94.4% (inactive).

`COc1ccc(CCNC(=O)CSc2nnnn2-c2ccccc2OC)cc1OC`: the viability is 86.9% (inactive).

As to `CCCSc1nnc(N2C(=O)CC(c3ccsc3)C3=C2CCCC3=O)s1` (stereo not given), the viability was 99.4% (inactive).

In the case of `COC(=O)Cn1c(=O)c2c(nc3n2CC(C)CN3c2ccc(C)c(C)c2)n(C)c1=O` (stereo not given), the viability was 97.9% (inactive).

Turning to `O=C(Nc1cccnc1)Nc1ccccn1`, the viability is 99.8% (inactive).

For `CCn1cc(C(=O)NCc2ccccc2OC)c(=O)c2cc(S(=O)(=O)N(C)C)ccc21`, the viability was 87.1% (inactive).

Regarding `CC1CCN(c2oc(-c3ccccc3F)nc2C#N)CC1`, the viability is 89.4% (inactive).

Consider `Clc1ccc(Nc2ncnc3c2cnn3-c2ccccc2)cc1`, for which the viability is 81.7% (inactive).

Another assay in a line: growth suppression of PTEN-deleted HCT116, pilot screen, cell-based, HCT116 clonal line, CellTiter-Glo (AID 824;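 active = viability at or below 27.92% in each of two runs, the all-compound median minus 4 SD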;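 also: 0% = 20 µM Hyamine control and 100% = vehicle cell control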). Conditions: 60 h, at 10 µM, stronger effect = lower value.
Turning to `COCCCNC(=O)c1ccc(CS(=O)(=O)c2ccc(OC)cc2)o1`, the viability was 91% (inactive).

On to `O=C(c1ccc(CSCc2ccccc2F)o1)N1CCN(c2ccc(N3CCOCC3)nn2)CC1`, for which the viability is 89.7% (inactive).

As for `COCCOC(=O)c1[nH]c2c(c1C)C(=O)CC(c1ccco1)C2` (stereo not given), the viability is 23.9% (active).

Regarding `CCOC(=O)CSc1nnc(Cn2c(=O)sc3ccccc32)n1C`, the viability is 106% (inactive).

Turning to `CCCC(=O)C1=C(N(C)c2ccccc2)CC(C)(C)C(C(=O)OC)C1=O` (stereo not given), the viability is 92.9% (inactive).

For `CC1(C)CC(=O)N(CC(=O)NCc2ccccc2)c2ccccc2S1(=O)=O`, the viability was 100% (inactive).

Regarding `CCOc1cc(C2NC(=O)NC(O)(C(F)(F)F)C2C(=O)c2ccccc2)ccc1OC` (stereo not given), the viability is 97.8% (inactive).

In the case of `Cn1c(C(=O)NCCN2CCN(c3ccccc3F)CC2)cc2c(=O)n(C)c3ccccc3c21`, the viability was 73.2% (inactive).

`Cc1cc2ccccc2n1CCNC(=O)C1CC1`: the viability is 101% (inactive).

Turning to `Cc1cccc(NC(=O)CS(=O)(=O)c2cn(C)c3ccccc23)c1`, the viability was 92.6% (inactive).

As to `COc1nnc(-c2ccc(C)c(S(=O)(=O)NCCO)c2)c2ccccc12`, the viability is 101% (inactive).

As for `COc1ccc(-c2cnc(SCC(=O)Nc3ccc4c(c3)OCO4)n2Cc2ccco2)cc1`, the viability was 67.4% (inactive).

As for `Cn1cnc2cc(NC(=O)c3ccc(Cl)cc3)ccc21`, the viability was 96.5% (inactive).

Take `CC1CCc2nn(CC(=O)Nc3ccc(F)cc3F)cc2C1` (stereo not given): the viability was 98.3% (inactive).

As for `Cc1ccc(-c2noc(CN3CCN(c4ccccc4F)CC3)n2)cc1`, the viability was 92.4% (inactive).

With `Cc1ccc(NC(=O)c2cc(-c3ccc(C)o3)nc3ccccc23)nc1`, the viability is 84.2% (inactive).

As for `Cc1nnc(N2C(=O)C(O)=C(C(=O)c3ccco3)C2c2ccc(F)cc2)s1` (stereo not given), the viability was 101% (inactive).

Regarding `COc1ccccc1N(CC(=O)Nc1cccnc1)S(C)(=O)=O`, the viability was 97.2% (inactive).

`CCCc1cc(C(=O)Nc2ccccc2SC)no1`: the viability is 93.4% (inactive).

As to `O=C(CSc1nc2c(c(=O)n1-c1ccc(F)cc1)SCC2)NCC1CCCO1` (stereo not given), the viability was 90.9% (inactive).

Regarding `COc1ccc(-c2nc(C)c(C(C)=O)n2O)cc1OC`, the viability is 90.1% (inactive).

As to `C=CCOC(=O)COc1ccc2c(C)c(C)c(=O)oc2c1C`, the viability was 95.9% (inactive).

For the compound `CN(C)CCCNC(=O)CCC1CCCCC1`, the viability was 107% (inactive).

In the case of `CC(C)(O)C#Cc1ccc(C(=O)N2CCN(C(=O)c3ccco3)CC2)cc1`, the viability is 99.8% (inactive).

Regarding `Nc1cccc2c1C(=O)N(c1ccccc1)C2=O`, the viability is 95.2% (inactive).

Regarding `COc1ccc(N2CCN(CCNC(=O)CCS(=O)(=O)c3cccc4nsnc34)CC2)cc1`, the viability is 95.2% (inactive).

Consider `CCOC(=O)CCc1c(C)nc2cc(-c3ccc(F)cc3)[nH]n2c1=O`, for which the viability is 95.1% (inactive).

With `O=C1CC(c2cccnc2)c2cc3c(cc2N1)OCO3` (stereo not given), the viability is 99.8% (inactive).

Regarding `COc1ccccc1CNC(=O)C1CCCN(S(=O)(=O)c2cccc3cccnc23)C1` (stereo not given), the viability was 91.6% (inactive).

`Oc1c(C(c2ccccc2)N2CCc3ccccc3C2)sc2ncnn12` (stereo not given): the viability is 93.3% (inactive).

Take `O=C(NCCc1c[nH]c2ccccc12)c1cnc2n(c1=O)CCS2`: the viability was 95.7% (inactive).

Regarding `CC(NC(=O)c1cc2c(=O)n(C)c3ccccc3c2n1C)c1ccc2c(c1)OCCO2` (stereo not given), the viability is 58.2% (inactive).

Take `CCOC(=O)c1ccc(-n2c(C)nc3c(cnn3-c3ccccc3C)c2=O)cc1`: the viability was 91% (inactive).

As to `COc1ccc(CCNC(=O)CSc2nnnn2-c2ccccc2OC)cc1OC`, the viability is 92.3% (inactive).

Consider `CCCSc1nnc(N2C(=O)CC(c3ccsc3)C3=C2CCCC3=O)s1` (stereo not given), for which the viability is 89.6% (inactive).

`COC(=O)Cn1c(=O)c2c(nc3n2CC(C)CN3c2ccc(C)c(C)c2)n(C)c1=O` (stereo not given): the viability was 91.1% (inactive).

Take `O=C(Nc1cccnc1)Nc1ccccn1`: the viability is 92.9% (inactive).

Turning to `CCn1cc(C(=O)NCc2ccccc2OC)c(=O)c2cc(S(=O)(=O)N(C)C)ccc21`, the viability is 85.5% (inactive).

In the case of `CC1CCN(c2oc(-c3ccccc3F)nc2C#N)CC1`, the viability is 88.9% (inactive).

On to `Clc1ccc(Nc2ncnc3c2cnn3-c2ccccc2)cc1`, for which the viability was 74.8% (inactive).
